Records with an inconclusive call do not appear. Calls of active or inactive are those of the source. The call rests on the fitted dose curve; in most records, active means well fitted cell-killing curve with a large enough effect; inconclusive means small, poorly fitted or top-dose-only effect, or effect the other way; inactive means flat fitted curve, though single readings scatter.
How the values were obtained:
Experiment in all cases: Primary qHTS to identify gynecologic anti-cancer compounds using libraries of approved drugs and bioactive compounds (AID 1345084); further: nearly all actives have a fitted effect of over 55% in size
Settings in all cases: Gynecologic cancer cell panel viability, ATPlite luminescence, 48 h; series mostly up to 57.5 µM
PA-1 = tested on: PA-1
How it was run: (§1)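 In this quantitative HTS, cell killing is estimated from loss of ATP-dependent luciferase light. Cells see five compound concentrations over a 48 h exposure.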

SKOV3 = tested on: SKOV3
How it was run: as §1

Tov-21-G = tested on: Tov-21-G
How it was run: as §1

Tov112D = tested on: Tov112D
How it was run: as §1
On the % scale 0 is the no-effect control and ±100 the full control effect.

COC(=O)[C@H](c1ccccc1Cl)N1CCC2SC(=O)C=C2C1 (stereo partly drawn)
inactive: Potency (PA-1) | Potency (SKOV3) | Potency (Tov-21-G) | Potency (Tov112D)

CC(C)C1NC(=O)C(CC2(O)c3ccccc3N3C(=O)C(Cc4ccccc4)NC32)NC1=O (stereo not drawn)
inactive: Potency (PA-1) | Potency (SKOV3) | Potency (Tov-21-G) | Potency (Tov112D)

CC[C@@H]1C(=O)O[C@]23C=C[C@@H]4C(C(=O)OC)=CO[C@H](O[C@@H]12)[C@@H]43
inactive: Potency (PA-1) | Potency (SKOV3) | Potency (Tov-21-G) | Potency (Tov112D)

C[C@]12CCC[C@](C)(C(=O)O)C1[C@@H](O)[C@@H](O)C13CC(CCC12)C(CO)(O[C@@H]1O[C@H](CO)[C@@H](O)[C@H](O)[C@H]1O)C3 (stereo partly drawn)
inactive: Potency (PA-1) | Potency (SKOV3) | Potency (Tov-21-G) | Potency (Tov112D)

CCC(=O)N1CCc2cc(OC)c(O)cc2C1
inactive: Potency (PA-1) | Potency (SKOV3) | Potency (Tov-21-G) | Potency (Tov112D)

COC(=O)C[C@@H]1C(C(=O)O)=CO[C@@H](O[C@@H]2O[C@H](CO)[C@@H](O)[C@H](O)[C@H]2O)/C1=C\COC(=O)/C=C/c1ccc(O)c(OC)c1
inactive: Potency (PA-1) | Potency (SKOV3) | Potency (Tov-21-G) | Potency (Tov112D)

COc1cc2c(cc1O)C(c1ccc(O)cc1)C(C)C(C)C2 (stereo not drawn)
inactive: Potency (PA-1) | Potency (SKOV3) | Potency (Tov-21-G) | Potency (Tov112D)

C=C1CC[C@@]2(OC1)O[C@H]1CC3[C@@H]4CC=C5C[C@H](O[C@H]6OC[C@@H](O)C(O)[C@@H]6O[C@@H]6O[C@@H](C)[C@H](O)[C@@H](O[C@@H]7O[C@H](CO)[C@@H](O)[C@H](O)[C@H]7O)[C@H]6O)C[C@@H](O)[C@]5(C)C4CC[C@]3(C)[C@H]1[C@@H]2C (stereo partly drawn)
inactive: activity change, negative = cytotoxicity (PA-1) 3.82% [at 11.6 µM] | activity change, negative = cytotoxicity (SKOV3) 0.203% [at 11.6 µM] | activity change, negative = cytotoxicity (Tov-21-G) 7.35% [at 11.6 µM] | activity change, negative = cytotoxicity (Tov112D) 1.29% [at 11.6 µM]

C[C@H]1CC[C@@]2(OC1)O[C@H]1CC3C4CC[C@H]5C[C@@H](O[C@@H]6O[C@H](CO)[C@H](O[C@@H]7O[C@H](CO)[C@@H](O)[C@H](O[C@@H]8OC[C@@H](O)[C@H](O)[C@H]8O)[C@H]7O[C@@H]7O[C@H](CO)[C@@H](O)[C@H](O)[C@H]7O)[C@H](O)[C@H]6O)[C@H](O)C[C@]5(C)C4=CC(=O)[C@]3(C)[C@H]1[C@@H]2C (stereo partly drawn)
inactive: activity change, negative = cytotoxicity (PA-1) 7.95% [at 11.6 µM] | activity change, negative = cytotoxicity (SKOV3) 0.679% [at 11.6 µM] | activity change, negative = cytotoxicity (Tov-21-G) -4.82% [at 11.6 µM] | activity change, negative = cytotoxicity (Tov112D) 2.81% [at 11.6 µM]

CC(C)=CCc1c(O)cc2oc3cc(C)cc(O)c3c2c1C
inactive: Potency (PA-1) | Potency (SKOV3) | Potency (Tov-21-G) | Potency (Tov112D)

Cc1cc(OCCN2CCOCC2)nn1-c1ccc2ccccc2c1
inactive: Potency (PA-1) | Potency (SKOV3) | Potency (Tov-21-G) | Potency (Tov112D)

C[C@H]1CC[C@@]2(OC1)O[C@H]1CC3C4CC[C@H]5C[C@@H](O)CC[C@]5(C)C4CC(=O)[C@]3(C)[C@H]1[C@@H]2C (stereo partly drawn)
inactive: Potency (PA-1) | Potency (SKOV3) | Potency (Tov-21-G) | Potency (Tov112D)

CN1CCc2cc(Cl)c(O)cc2[C@@H](c2cccc3c2OCC3)C1
inactive: Potency (PA-1) | Potency (SKOV3) | Potency (Tov-21-G) | Potency (Tov112D)

C=C1C[C@]23C[C@@]1(O)CC[C@H]2[C@@]12C=C[C@H](O)[C@@](C)(C(=O)O1)[C@H]2[C@@H]3C(=O)O
inactive: Potency (PA-1) | Potency (SKOV3) | Potency (Tov-21-G) | Potency (Tov112D)

CC(C)(O)c1ccc2c(c1)C(=O)C[C@H]1[C@](C)(C(=O)O)CCC[C@]21C
inactive: Potency (PA-1) | Potency (SKOV3) | Potency (Tov-21-G) | Potency (Tov112D)

O=C(O)CC/C=C\C[C@H]1CO[C@@H](c2ccccc2Cl)O[C@H]1c1ccccc1O
inactive: Potency (PA-1) | Potency (SKOV3) | Potency (Tov-21-G) | Potency (Tov112D)

C=C1CCC[C@]2(C)CC[C@@](O)(C(=C)C(=O)O)C[C@@H]12
inactive: Potency (PA-1) | Potency (SKOV3) | Potency (Tov-21-G) | Potency (Tov112D)

C=C[C@H]1[C@H](O[C@@H]2O[C@H](CO)[C@@H](O)[C@H](OC(=O)/C=C/c3ccc(O)c(OC)c3)[C@H]2O)OC=C2C(=O)OCC[C@]21O
inactive: Potency (PA-1) | Potency (SKOV3) | Potency (Tov-21-G) | Potency (Tov112D)

CCOC(=O)C(CCc1ccccc1)NC(C)C(=O)N1Cc2ccccc2CC1C(=O)O (stereo not drawn)
inactive: Potency (PA-1) | Potency (SKOV3) | Potency (Tov-21-G) | Potency (Tov112D)

COC(=O)C1=CO[C@@H](O[C@@H]2O[C@H](CO)[C@@H](O)[C@H](O)[C@H]2O)C2C1CC(O)C2C (stereo partly drawn)
inactive: Potency (PA-1) | Potency (SKOV3) | Potency (Tov-21-G) | Potency (Tov112D)

C=C1C[C@]23C[C@H]1CC[C@H]2[C@]1(C)CC[C@H](O)[C@@](C)(C(=O)O)[C@H]1[C@@H]3C(=O)O
inactive: Potency (PA-1) | Potency (SKOV3) | Potency (Tov-21-G) | Potency (Tov112D)

Cc1sc(C)c(C(=O)NC2(c3ccc(C(=O)O)cc3)CC2)c1Cc1ccc(C(F)(F)F)cc1
inactive: Potency (PA-1) | Potency (SKOV3) | Potency (Tov-21-G) | Potency (Tov112D)

CCNC(=O)C1CC(F)(c2ccc(CN3CCCC3)c(F)c2)C1 (stereo not drawn)
inactive: Potency (PA-1) | Potency (SKOV3) | Potency (Tov-21-G) | Potency (Tov112D)

O=C(OCC1=C[C@@H](O)[C@@H]2C=CO[C@@H](O[C@@H]3O[C@H](CO)[C@@H](O)[C@H](O)[C@H]3O)[C@H]12)c1ccc(O)cc1
inactive: Potency (PA-1) | Potency (SKOV3) | Potency (Tov-21-G) | Potency (Tov112D)

CC1(C)C[C@@H]2[C@H](C1)[C@@]1(C)C[C@]13C(O)OC[C@]3(O)[C@H]2O (stereo partly drawn)
inactive: Potency (PA-1) | Potency (SKOV3) | Potency (Tov-21-G) | Potency (Tov112D)

O=C(O)c1ccc(NC(=O)[C@H](CC2CCCC2)n2cnc(C(F)(F)F)c2)nc1
inactive: Potency (PA-1) | Potency (SKOV3) | Potency (Tov-21-G) | Potency (Tov112D)

C[C@@H]1O[C@@H](O[C@H]2[C@H](O[C@H]3[C@H](O[C@H]4CC[C@@]5(C)C(CC[C@]6(C)C5CC=C5[C@@H]7CC(C)(C)C[C@@H](O)[C@]7(C)CC[C@]56C)C4(C)C)O[C@H](C(=O)O)[C@@H](O)[C@@H]3O)O[C@H](C(=O)O)[C@H](O)[C@@H]2O)[C@H](O)[C@H](O)[C@H]1O (stereo partly drawn)
inactive: activity change, negative = cytotoxicity (PA-1) 12.6% [at 11.6 µM] | activity change, negative = cytotoxicity (SKOV3) 6.58% [at 11.6 µM] | activity change, negative = cytotoxicity (Tov-21-G) 9.44% [at 11.6 µM] | activity change, negative = cytotoxicity (Tov112D) 4.96% [at 11.6 µM]

— PubChem BioAssay (NCATS)
